# From PubChem BioAssay (NCATS)
# Inconclusive results are not listed. Activity calls are given as the source filed them. Calls come from the whole dose curve; as a rule, active = well fitted inhibition curve with a large enough effect; inconclusive = small, poorly fitted or top-dose-only effect; inactive = flat fitted curve, though single readings scatter. Peptide text beside a SMILES is read from it.
# Tested on: ATS189
# Experiment: qHTS profiling for inhibitors of Plasmodium falciparum proliferation (AID 504749); note: nearly all actives have a fitted effect of over 60% in size;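 for activity, negative = inhibition: 0% = DMSO vehicle and full inhibition = artemisinin control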
# Conditions: P. falciparum in erythrocytes, SYBR Green DNA, 72 h; series mostly up to 12.8 µM; activity, negative = inhibition: at the top concentration
# Outline: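 Readout was DNA-dye fluorescence from lysed cultures, ex 485/em 535 nm. Parasitized red cells had grown 72 h with compound; data scaled between 0.29 uM artemisinin and DMSO wells and corrected using vehicle-only plates.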
# Potency is the fitted concentration of half-maximal effect.
Structure (SMILES),"activity, negative = inhibition",Potency
CCC(C)C(=O)OC1CCC=C2C=CC(C)C(CCC3CC(O)CC(=O)O3)[C@@H]21 (some centres not stated),3.98% [at 28.7 µM] (inactive),–
C[C@]1(c2ccccc2)OC(C(=O)O)=CC1=O,15.8% [at 28.7 µM] (inactive),–
OCC1OC([S-])[C@H](O)C(O)C1O.[Au+] (some centres not stated),-0.24% [at 28.7 µM] (inactive),–
COC(=O)N/N=C/C1=C[N+](=O)c2ccccc2[N+]1=O,-3.25% [at 28.7 µM] (inactive),–
CN1CC(=O)N=C1N,7.63% [at 28.7 µM] (inactive),–
CNC1CC(N)[C@H](O)[C@@H](O[C@@H]2OC(CO)C3OC4(OC(C(N)CO)C(O)C(O)C4O)O[C@@H]3[C@H]2O)C1O (some centres not stated),8.85% [at 28.7 µM] (inactive),–
COC1C=CO[C@@]2(C)Oc3c(C)c(O)c4c(O)c(c(C=NN5CCN(C)CC5)c(O)c4c3C2=O)NC(=O)/C(C)=C\C=CC(C)C(O)[C@@H](C)C(O)C(C)[C@H](OC(C)=O)C1C (some centres not stated),–,1.58 µM (active)
CC(=O)N[C@@H]1C(O)OC(CO)C(O)C1O (some centres not stated),5.53% [at 28.7 µM] (inactive),–
CCC(CCC(C)C1CCC2C3CC=C4CC(O)CC[C@@]4(C)C3CC[C@@]12C)C(C)C (some centres not stated),11.2% [at 28.7 µM] (inactive),–
O=C1OC(CO)C(O)C(O)C1O (configuration not stated),5.95% [at 28.7 µM] (inactive),–
COc1ccc(CC(N)C(=O)NC2C(CO)OC(n3cnc4c(N(C)C)ncnc43)C2O)cc1 (configuration not stated),–,0.794 µM (active)
CCCC(=O)O[C@]1(C(=O)CO)CCC2[C@@H]3CCC4=CC(=O)CC[C@]4(C)C3C(O)C[C@]21C (some centres not stated),5.82% [at 28.7 µM] (inactive),–
COC(=O)C(Cc1ccccc1)NC(=O)C(N)CC(=O)O (stereo not drawn) (H-Asp-Phe-OMe; configuration not given here),11.7% [at 28.7 µM] (inactive),–
CC[C@@]12CCCN3CCc4c(n(c5ccccc45)[C@](O)(C(=O)OC)C1)C32 (some centres not stated),2.97% [at 28.7 µM] (inactive),–
CC1(C)SC2C(N3C(=O)C(c4ccccc4)NC3(C)C)C(=O)N2C1C(=O)O (configuration not stated),9.72% [at 28.7 µM] (inactive),–
CC1CCC(C(C)C)C(=O)C1 (configuration not stated),7.69% [at 28.7 µM] (inactive),–

Structure (SMILES),"activity, negative = inhibition",Potency
CC(=O)N[C@H](CC(C)C)C(=O)O,8.96% [at 28.7 µM] (inactive),–
CC(C)C1CCC(C(=O)NC(Cc2ccccc2)C(=O)O)CC1 (configuration not stated),14.6% [at 28.7 µM] (inactive),–
COc1ccc2cc(C(C)CO)ccc2c1 (configuration not stated),6.95% [at 28.7 µM] (inactive),–
COc1ccc2cc1Oc1ccc(cc1)CC1c3c(cc4c(c3Oc3cc5c(cc3OC)CCN(C)C5C2)OCO4)CCN1C (configuration not stated),–,4.47 µM (active)
CNC1C(OC2C(O[C@@H]3C(O)C(O)[C@@H](N=C(N)N)C(O)C3N=C(N)N)OC(C)[C@@]2(O)CO)OC(CO)C(O)C1O (some centres not stated),5.31% [at 28.7 µM] (inactive),–
CC1C2CCC3C4CC=C5CC(N(C)C)CC[C@@]5(C)C4CC[C@@]32CN1C (some centres not stated),5.7% [at 28.7 µM] (inactive),–
C[C@]12C=CC(=O)C=C1CCC1C2C(O)C[C@]2(C)C1CC[C@]2(O)C(=O)CO (some centres not stated),4.7% [at 28.7 µM] (inactive),–
COc1ccc2c(c1)N(C[C@@H](C)CN(C)C)c1ccccc1S2,-1.15% (inactive),–
CCOC(=O)C1=CC(OC(CC)CC)C(NC(C)=O)C(N)C1 (configuration not stated),5.83% [at 28.7 µM] (inactive),–
CN(C)CCc1c[nH]c2ccc(CC3COC(=O)N3)cc12 (configuration not stated),-5.98% [at 28.7 µM] (inactive),–
NCC1CCC(N)C(O[C@@H]2C(O)[C@H](O[C@H]3OC(CO)C(O)C(N)C3O)[C@@H](N)C[C@H]2N)O1 (some centres not stated),6.04% [at 28.7 µM] (inactive),–
OCC1O[C@H](OC2C(CO)O[C@@](O)(CO)C2O)C(O)C(O)C1O (some centres not stated),7.43% [at 28.7 µM] (inactive),–
CC1(C)OC2CO[C@]3(COS(N)(=O)=O)OC(C)(C)OC3C2O1 (some centres not stated),15.2% [at 28.7 µM] (inactive),–
CC(=O)OC1CCC2C3CCc4cc(O)ccc4C3CCC12C (configuration not stated),9.34% [at 28.7 µM] (inactive),–
CN(C)CCCOC1C(C(O)CO)OC2OC(C)(C)O[C@@H]21 (some centres not stated),18.3% [at 28.7 µM] (inactive),–
COc1cc(C2c3cc4c(cc3C(O[C@@H]3OC5COC(c6cccs6)OC5C(O)C3O)C3COC(=O)C23)OCO4)cc(OC)c1O (some centres not stated),–,2.24 µM (active)
